In PubChem BioAssay (NCI):
The panel holds about 83,000 compounds, 20% with a hit somewhere; the sample as a whole holds those more often.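 Single-dose data. Exposure time 48 hours. Values below 10 considered active.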 A number with no mark means an inactive call. Activity calls are given as the source filed them.

The compounds below were run on IGROV1 ovarian (assay: NCI-60 one-dose screen, 48 h (100 = growth as untreated, 0 = no growth, -100 = all killed)). Details: 10 µM unless noted.

Row | SMILES | growth
1 | CCCCCN1C=C/C(=C\C(=O)N(C)c2ccc(Oc3ccccc3)cc2)c2ccccc21 | 58.1%
2 | O=C1Nc2cc(-c3ccc(NC(=O)C4CC4)cc3)ccc2/C1=C/c1ccc[nH]1 | 99.2%
3 | CCCOC(=O)N[C@H]1CCc2c(Cl)c(OC)c(OC)c(OC)c2-c2ccc(SC)c(=O)cc21 | 11.7%
4 | CCCCCCOc1ccc(/C=N/Nc2cc(C)nc3ccc(Cl)cc23)cc1 | -79% (active)
5 | Nc1c(C(=O)Nc2cccc3cnccc23)sc2nc3c(cc12)CN(Cc1ccccc1)CC3 | 99.9%
6 | CCCCOc1ccc(/C(C)=N/Nc2cc(C)nc3ccc(Br)cc23)cc1 | 85.7%
7 | Cc1cnc(C(=O)Nc2nc3ccc(S(=O)(=O)Nc4ccc(C(C)(C)C)cc4)cc3[nH]2)cn1 | 35.1%
8 | CCN1CCN(CCNc2nccc(-c3c(-c4cccc(OC)c4)nc4occn34)n2)S1(=O)=O | 79.9%
9 | CCCCOc1ccc(/C=N/Nc2cc(C)nc3ccc(Br)cc23)cc1 | 10%
10 | O=c1[nH]nc(-c2ccccc2)c2sc3ncc(-c4ccc(Br)cc4)n3c12 | 40.4%
11 | N#Cc1cc(-c2nc3ccccc3s2)c(=O)n(NS(=O)(=O)c2ccccc2)c1N | 98.7%
12 | Oc1ccc(C(c2ccc(O)cc2)c2ccc(Br)cn2)cc1 | 11.8%
13 | CCOC(=O)[C@@H]1CCCN(S(=O)(=O)c2ccc(S(=O)(=O)N(CC)CC)c(F)c2)C1 | 93.5%
14 | N#Cc1cccc(-c2ccc3c(c2)NC(=O)/C3=C\c2ccc[nH]2)c1 | 34.2%
